Inconclusive results are not listed. The source made the active and inactive calls. How the source made its calls, unless noted: active means hit-call score of the fitted dose curve at least 0.9, where 1 is the maximum; inactive means score below 0.9.
Key:
[1] = read-out: Interleukin-8 (IL8), CXCL8 (gene 3576); test: BSK_3C_IL8: BioMAP Diversity Plus: 3C Assay for Interleukin-8 (IL8) Biomarker Activity (AID 2283020); conditions: primary human endothelial cells (HUVEC); actives raise or lower the signal
Method in brief: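 IL-8 was measured by ELISA in HUVEC cultures 24 h after chemical dosing, with gain or loss of signal fitted relative to DMSO. Parallel SRB total-protein staining tracked overt cytotoxicity.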

[2] = read-out: Monokine induced gamma interferon (MIG), CXCL9 (gene 4283); test: BSK_3C_MIG: BioMAP Diversity Plus: 3C Assay for Monokine induced gamma interferon (MIG) Biomarker Activity (AID 2283021); conditions: primary human endothelial cells (HUVEC); actives raise or lower the signal;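 on AC50: MIG protein level measured by immunoassay in the treated endothelial cultures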
Method in brief: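 ELISA measurement of MIG in human umbilical vein endothelial cells 24 h after treatment. Cytotoxicity tracked by SRB staining in parallel cultures; gain or loss of signal fitted relative to DMSO.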

[3] = BSK_3C_SRB: Viability Assessment in the BioMAP Diversity Plus: 3C Assay (AID 2283023); conditions: primary human endothelial cells (HUVEC);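 further: fitted both ways against DMSO so a hit may be signal rise or drop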
Method in brief: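 Overt cytotoxicity is gauged in parallel confluent HUVEC cultures by SRB total-protein staining at the time of biomarker measurement, 24 h after dosing. Gain or loss of signal is fitted versus DMSO.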

[4] = BSK_3C_Vis: BioMAP Diversity Plus: 3C Assay for Morphology Visualization (AID 2283025); conditions: primary human endothelial cells (HUVEC);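 further: fitted both ways so gain or loss versus DMSO counts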;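 on AC50: light microscopy image of cell morphology used as background control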
Method in brief: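 Light-microscopy visualization of HUVEC cultures at 24 h post-treatment, with DMSO as baseline for bidirectional fitting.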

[5] = read-out: Pselectin, SELP (gene 6403); test: BSK_4H_Pselectin: BioMAP Diversity Plus: 4H Assay for Pselectin Biomarker Activity (AID 2283026); conditions: primary human endothelial cells (HUVEC); actives raise or lower the signal
Method in brief: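 ELISA of surface P-selectin on HUVEC, 24 h after dosing, with parallel SRB staining (0.1% after 10% TCA fixation, 560 nm) for overt cytotoxicity. Activity fitted in both directions relative to DMSO.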

[6] = BSK_4H_SRB: Viability Assessment in the BioMAP Diversity Plus: 4H Assay (AID 2283027); conditions: primary human endothelial cells (HUVEC);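 further: cells exposed to compound for 24 h before staining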;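 on AC50: curves fitted both ways versus DMSO so AC50 may be loss or gain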
Method in brief: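 Cytotoxicity readout: sulforhodamine B (0.1%) staining of total protein after 10% TCA fixation, measured at 560 nm in human umbilical vein endothelium at 24 h. DMSO set the baseline; fitting was bidirectional.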

[7] = BSK_BE3C_SRB: Viability Assessment in the BioMAP Diversity Plus: BE3C Assay (AID 2283028); conditions: primary human bronchial epithelial cells;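 on AC50: fitted both ways so AC50 may mark signal gain or loss versus DMSO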
Method in brief: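 SRB total-protein staining (0.1%, after TCA fixation) of chemically dosed human bronchial epithelial primary cells at 24 h; DMSO serves as the negative control for bidirectional curve fitting.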

[8] = read-out: Thrombomodulin, THBD (gene 7056); test: BSK_3C_Thrombomodulin: BioMAP Diversity Plus: 3C Assay for Thrombomodulin Biomarker Activity (AID 2283029); conditions: primary human endothelial cells (HUVEC); actives raise or lower the signal
Method in brief: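 ELISA measurement of thrombomodulin on HUVEC surface 24 h after chemical dosing; activity fitted in both directions relative to DMSO vehicle.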

[9] = read-out: Urokinase-type plasminogen activator receptor (uPAR), PLAUR (gene 5329); test: BSK_4H_uPAR: BioMAP Diversity Plus: 4H Assay for Urokinase-type plasminogen activator receptor (uPAR) Biomarker Activity (AID 2283030); conditions: primary human endothelial cells (HUVEC); actives raise or lower the signal
Method in brief: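 Endpoint derived via bidirectional curve fitting against DMSO baseline; readout was ELISA detection of uPAR on umbilical vein endothelial cells at 24 h post-treatment, with SRB-stained parallel cultures assessing cytotoxicity.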

[10] = read-out: Vascular endothelial growth factor receptor 2 (Homo sapiens) (UniProt P35968); test: BSK_4H_VEGFRII: BioMAP Diversity Plus: 4H Assay for Vascular endothelial growth factor receptor 2 (VEGFR2) Biomarker Activity (AID 2283031); conditions: primary human endothelial cells (HUVEC); actives raise or lower the signal;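 on AC50: cell-surface VEGFR2 protein level quantified by ELISA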
Method in brief: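 In this multiplexed HUVEC system, biomarker ELISA was performed after 24 h chemical exposure. Parallel SRB staining (TCA fixation, 560 nm) tracked cytotoxicity; DMSO served as baseline.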

[11] = read-out: Human Leukocyte Antigen - DR isotype (HLADR), HLA-DRA (gene 3122); test: BSK_BE3C_HLADR: BioMAP Diversity Plus: BE3C Assay for Human Leukocyte Antigen - DR isotype (HLADR) Biomarker Activity (AID 2283032); conditions: primary human bronchial epithelial cells; actives raise or lower the signal
Method in brief: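 Cell-surface HLA-DR ELISA readout at 24 h after dosing in the BE3C primary human lung bronchial epithelial system; gain or loss of signal against DMSO, with parallel sulforhodamine B staining of total protein for overt cytotoxicity.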

[12] = read-out: Vascular cell adhesion molecule 1 (VCAM1), VCAM1 (gene 7412); test: BSK_4H_VCAM1: BioMAP Diversity Plus: 4H Assay for Vascular cell adhesion molecule 1 (VCAM1) Biomarker Activity (AID 2283033); conditions: primary human endothelial cells (HUVEC); actives raise or lower the signal
Method in brief: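 VCAM-1 ELISA read 24 h after chemical dosing of HUVEC in the BioMAP 4H system, with gain or loss of signal fitted relative to DMSO. Parallel SRB staining (560 nm) checked overt cytotoxicity.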

[13] = read-out: Interferon-gamma inducible Protein 10 (IP10), CXCL10 (gene 3627); test: BSK_BE3C_IP10: BioMAP Diversity Plus: BE3C Assay for Interferon-gamma inducible Protein 10 (IP10) Biomarker Activity (AID 2283034); conditions: primary human bronchial epithelial cells; actives raise or lower the signal
Method in brief: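 IP-10 quantified by ELISA in human primary bronchial epithelial cell cultures at 24 hours post-dosing. Gain or loss of signal fitted relative to DMSO; parallel SRB staining assessed overt cytotoxicity.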

[14] = read-out: Monokine induced gamma interferon (MIG), CXCL9 (gene 4283); test: BSK_BE3C_MIG: BioMAP Diversity Plus: BE3C Assay for Monokine induced gamma interferon (MIG) Biomarker Activity (AID 2283035); conditions: primary human bronchial epithelial cells; actives raise or lower the signal
Method in brief: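 hu bronchial epithelial 1° cells, 24 h cpd; MIG by ELISA; bidirectional fit, DMSO = baseline.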

[15] = read-out: Transforming growth factor beta 1 (TGFb1), TGFB1 (gene 7040); test: BSK_BE3C_TGFb1: BioMAP Diversity Plus: BE3C Assay for Transforming growth factor beta 1 (TGFb1) Biomarker Activity (AID 2283036); conditions: primary human bronchial epithelial cells; actives raise or lower the signal
Method in brief: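 ELISA readout of TGF-b1 from human lung bronchial epithelial primary cells, taken 24 h post-treatment. Gain or loss of signal fitted relative to DMSO baseline, with parallel SRB staining for overt cytotoxicity.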

[16] = read-out: Plasminogen activator inhibitor-1 (PAI1), SERPINE1 (gene 5054); test: BSK_BE3C_PAI1: BioMAP Diversity Plus: BE3C Assay for Plasminogen activator inhibitor-1 (PAI1) Biomarker Activity (AID 2283037); conditions: primary human bronchial epithelial cells; actives raise or lower the signal
Method in brief: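 PAI-1 was measured by ELISA in human primary bronchial epithelial cultures 24 h after chemical dosing, with cytotoxicity checked by SRB total-protein staining in parallel cultures. Activity was fitted in both directions relative to DMSO.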

[17] = read-out: urokinase plasminogen activator (uPA), PLAU (gene 5328); test: BSK_BE3C_uPA: BioMAP Diversity Plus: BE3C Assay for urokinase plasminogen activator (uPA) Biomarker Activity (AID 2283038); conditions: primary human bronchial epithelial cells; actives raise or lower the signal
Method in brief: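 Using confluent primary human lung bronchial epithelial cultures, we dosed chemicals, waited 24 h, then ran a uPA ELISA, fitting bidirectionally against DMSO.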

[18] = read-out: Urokinase-type plasminogen activator receptor (uPAR), PLAUR (gene 5329); test: BSK_BE3C_uPAR: BioMAP Diversity Plus: BE3C Assay for Urokinase-type plasminogen activator receptor (uPAR) Biomarker Activity (AID 2283039); conditions: primary human bronchial epithelial cells; actives raise or lower the signal
Method in brief: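 uPAR levels were measured by ELISA after 24 h compound treatment of primary human bronchial epithelial cells, fitted in both directions relative to DMSO. Parallel SRB staining served as the cytotoxicity read-out.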

[19] = biological target: human Vitamin D Receptor (VDR), VDR (gene 7421) (UniProt P11473); test: ATG_VDR_TRANS: Attagene TRANS-FACTORIAL HepG2 Assay for human Vitamin D Receptor (VDR) (AID 2283022; active means hit-call score of the fitted dose curve at least 0.9, where 1 is the maximum)
Method in brief: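 Multiplexed TRANS reporter in HepG2; 24 h treatment; reporter mRNA by RT-PCR plus capillary electrophoresis; upregulation scored relative to DMSO.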

[20] = read-out: Matrix Metallopeptidase 1 (MMP1), MMP1 (gene 4312); test: BSK_BE3C_MMP1: BioMAP Diversity Plus: BE3C Assay for Matrix Metallopeptidase 1 (MMP1) Biomarker Activity (AID 2283024); conditions: primary human bronchial epithelial cells; actives raise or lower the signal
Method in brief: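 ELISA measurement of MMP-1 after 24 h compound exposure of primary human bronchial epithelial cells. Changes in either direction fitted relative to DMSO; parallel SRB staining checked overt cytotoxicity.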

Measured: AC50

Sequence of human Vitamin D Receptor (VDR), VDR (gene 7421) (P11473 whole entry, looked up): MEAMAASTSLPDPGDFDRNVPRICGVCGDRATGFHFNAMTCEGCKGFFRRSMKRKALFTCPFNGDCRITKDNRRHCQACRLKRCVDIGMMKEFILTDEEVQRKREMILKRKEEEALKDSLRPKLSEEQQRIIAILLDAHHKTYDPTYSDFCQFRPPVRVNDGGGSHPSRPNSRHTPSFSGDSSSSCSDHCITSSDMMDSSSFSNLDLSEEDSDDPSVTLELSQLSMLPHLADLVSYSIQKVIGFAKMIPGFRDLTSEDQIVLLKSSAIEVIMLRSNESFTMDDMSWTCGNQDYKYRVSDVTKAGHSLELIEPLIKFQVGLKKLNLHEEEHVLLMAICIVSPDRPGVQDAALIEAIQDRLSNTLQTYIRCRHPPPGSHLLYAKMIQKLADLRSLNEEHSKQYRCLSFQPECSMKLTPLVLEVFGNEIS

Nc1ccc(S(=O)(=O)c2ccc(N)cc2)cc1
inactive: [1] | [2] | [3] | [4] | [5] | [6] | [7] | [8] | [9] | [10] | [11] | [12] | [13] | [14] | [15] | [16] | [17] | [18]

CCCCCCCCCCC
inactive: [1] | [2] | [3] | [4] | [5] | [6] | [8] | [9] | [10] | [11] | [12] | [13] | [15] | [16] | [17] | [18]

CN[C@H]1CC[C@@H](c2ccc(Cl)c(Cl)c2)c2ccc(S(N)(=O)=O)cc21
active: [1] 23.9 µM | [2] 37.8 µM | [3] 16 µM | [4] 14.4 µM | [5] 9.02 µM | [6] 18.2 µM | [7] 34 µM | [8] 4.65 µM | [9] 20 µM | [10] 20 µM | [11] 31.4 µM | [12] 17.3 µM | [13] 37 µM | [14] 36.7 µM | [15] 31.1 µM | [16] 32.5 µM | [17] 31.1 µM | [18] 30.2 µM

NCCO
inactive: [1] | [2] | [3] | [4] | [5] | [6] | [8] | [9] | [10] | [11] | [12] | [14] | [15] | [16] | [17] | [18]

CC1(C)CC(N=C=O)CC(C)(CN=C=O)C1 (stereo not given)
active: [4] 39 µM
inactive: [1] | [2] | [3] | [5] | [6] | [7] | [8] | [9] | [10] | [11] | [12] | [13] | [15] | [16] | [17] | [18]

O=C(N[C@@H](Cc1ccccc1)[C@@H](O)C(=O)N1C[C@@H](O)[C@@H](O)C1)c1cc2cc(Cl)ccc2[nH]1
inactive: [2] | [19] | [3] | [20] | [4] | [5] | [6] | [7] | [8] | [9] | [10] | [11] | [12] | [15] | [16] | [17] | [18]

C1CCC(SSC2CCCCC2)CC1
active: [12] 20 µM
inactive: [2] | [19] | [3] | [20] | [4] | [5] | [6] | [7] | [8] | [9] | [10] | [11] | [14] | [15] | [16] | [17] | [18]
